Values joined by “and” are separate entries in the source; they are usually repeats but may differ in a detail not shown here. Equal entries are not always repeated. In all, about 5,500 compounds went through this assay and about 2,000 (36%) were called active. Roughly 18% stayed inconclusive and do not appear here. No stated cut-off is given here; in the data, active means normalized growth mostly below about 0.91 (no sharp cut-off); inconclusive means no clear call, values can overlap the other calls; inactive means mostly above about 0.92. This is one part of the list.
Experiment: chemical genetic growth profiling, strain panel (AID 1159580);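 further: tested at 20 µM; growth read once vehicle control cultures reached saturation at 30 °C; 1 = growth at the plate median or of vehicle wells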
Settings: S. cerevisiae deletion strains, growth OD

SMILES: COc1ccc2c(c1)OC/C(=C\c1ccc(OC)c(O)c1)C2=O
- normalized growth (locus YAL013W, strain DEP1, stronger effect = lower value): 0.72 (active)
- normalized growth (locus YAL021C, strain ccr4, stronger effect = lower value): 0.985 (inactive)
- normalized growth (locus YAL026C, strain drs2, stronger effect = lower value): 0.865 (active)
- normalized growth (locus YAL030W, strain snc1, stronger effect = lower value): 0.935 (inactive)
- normalized growth (locus YBL061C, strain skt5, stronger effect = lower value): 0.905 (active)
- normalized growth (locus YBR009C, strain hhf1, stronger effect = lower value): 0.781 (active)
- normalized growth (locus YBR021W, strain FUR4, stronger effect = lower value): 0.796 (active)
- normalized growth (locus YBR023C, strain chs3, stronger effect = lower value): 0.88 (active)
- normalized growth (locus YBR171W, strain sec66, stronger effect = lower value): 0.919 (inactive)
- normalized growth (locus YBR229C, strain ROT2, stronger effect = lower value): 0.967 (inactive)
- normalized growth (locus YBR231C, strain swc5, stronger effect = lower value): 0.8 (active)
- normalized growth (locus YBR279W, strain paf1, stronger effect = lower value): 0.912 (active)
- normalized growth (locus YCL011C, strain gbp2, stronger effect = lower value): 0.857 (active)
- normalized growth (locus YCL016C, strain dcc1, stronger effect = lower value): 0.881 (active)
- normalized growth (locus YCL029C, strain bik1, stronger effect = lower value): 0.772 (active)
- normalized growth (locus YCL069W, strain vba3, stronger effect = lower value): 0.878 (active)
- normalized growth (locus YCR088W, strain abp1, stronger effect = lower value): 0.954 (inactive)
- normalized growth (locus YDL005C, strain med2, stronger effect = lower value): 0.984 (inactive)
- normalized growth (locus YDL035C, strain GPR1, stronger effect = lower value): 0.818 (active)
- normalized growth (locus YDL040C, strain nat1, stronger effect = lower value): 0.953 (inactive)
- normalized growth (locus YDL074C, strain BRE1, stronger effect = lower value): 0.534 (active)
- normalized growth (locus YDL101C, strain DUN1, stronger effect = lower value): 0.665 (active)
- normalized growth (locus YDL185W, strain tfp1, stronger effect = lower value): 0.909 (inactive)
- normalized growth (locus YDL192W, strain arf1, stronger effect = lower value): 0.748 (active)
- normalized growth (locus YDR001C, strain nth1, stronger effect = lower value): 0.953 (inactive)
- normalized growth (locus YDR069C, strain doa4, stronger effect = lower value): 0.97 (inactive)
- normalized growth (locus YDR101C, strain arx1, stronger effect = lower value): 0.855 (active)
- normalized growth (locus YDR137W, strain rgp1, stronger effect = lower value): 0.705 (active)
- normalized growth (locus YDR150W, strain NUM1, stronger effect = lower value): 0.894 (active)
- normalized growth (locus YDR159W, strain sac3, stronger effect = lower value): 0.8 (active)
- normalized growth (locus YDR162C, strain NBP2, stronger effect = lower value): 0.475 (active)
- normalized growth (locus YDR195W, strain ref2): 1.11 (inactive)
- normalized growth (locus YDR297W, strain sur2, stronger effect = lower value): 0.864 (active)
- normalized growth (locus YDR318W, strain mcm21, stronger effect = lower value): 0.574 (active)
- normalized growth (locus YDR334W, strain swr1, stronger effect = lower value): 0.894 (active)
- normalized growth (locus YDR335W, strain msn5, stronger effect = lower value): 0.943 (inactive)
- normalized growth (locus YDR388W, stronger effect = lower value): 0.913 (active)
- normalized growth (locus YDR392W, strain spt3, stronger effect = lower value): 0.206 (active)
- normalized growth (locus YDR502C, strain sam2, stronger effect = lower value): 0.69 (active)
- normalized growth (locus YEL003W, strain gim4, stronger effect = lower value): 0.806 (active)
- normalized growth (locus YEL037C, strain rad23, stronger effect = lower value): 0.954 (inactive)
- normalized growth (locus YEL061C, strain CIN8 (second series), stronger effect = lower value): 0.935 (inactive)
- normalized growth (locus YEL061C, strain CIN8, stronger effect = lower value): 0.623 (active)
- normalized growth (locus YER015W, strain faa2, stronger effect = lower value): 0.874 (active)
- normalized growth (locus YER016W, strain bim1, stronger effect = lower value): 0.949 (inactive)
- normalized growth (locus YER110C, stronger effect = lower value): 0.79 (active)
- normalized growth (locus YER111C, strain swi4, stronger effect = lower value): 0.964 (inactive)
- normalized growth (locus YER155C, strain BEM2 (second series), stronger effect = lower value): 0.448 (active)
- normalized growth (locus YER155C, strain BEM2, stronger effect = lower value): 0.301 (active)
- normalized growth (locus YER167W, strain BCK2, stronger effect = lower value): 0.816 (active)
- normalized growth (locus YFR010W, strain ubp6, stronger effect = lower value): 0.944 (inactive)
- normalized growth (locus YGL078C, strain dbp3, stronger effect = lower value): 0.878 (active)
- normalized growth (locus YGL086W, strain mad1, stronger effect = lower value): 0.517 (active)
- normalized growth (locus YGL167C, strain pmr1, stronger effect = lower value): 0.947 (inactive)
- normalized growth (locus YGL173C, strain kem1, stronger effect = lower value): 0.878 (active)
- normalized growth (locus YGL227W, strain vid30, stronger effect = lower value): 0.813 (active)
- normalized growth (locus YGL240W, strain doc1, stronger effect = lower value): 0.795 (active)
- normalized growth (locus YGL248W, strain PDE1, stronger effect = lower value): 0.603 (active)
- normalized growth (locus YGL253W, strain hxk2, stronger effect = lower value): 0.8 (active)
- normalized growth (locus YGR078C, strain PAC10, stronger effect = lower value): 0.487 (active)
- normalized growth (locus YGR135W, strain pre9, stronger effect = lower value): 0.684 (active)
- normalized growth (locus YGR229C, strain SMI1, stronger effect = lower value): 0.386 (active)
- normalized growth (locus YGR252W, strain gcn5, stronger effect = lower value): 0.545 (active)
- normalized growth (locus YHR013C, strain ard1, stronger effect = lower value): 0.783 (active)
- normalized growth (locus YHR027C, strain rpn1, stronger effect = lower value): 0.909 (active)
- normalized growth (locus YHR030C, strain SLT2, stronger effect = lower value): 0.399 (active) and 0.978 (inactive)
- normalized growth (locus YHR079C, strain IRE1 (second series), stronger effect = lower value): 0.831 (active)
- normalized growth (locus YHR079C, strain IRE1, stronger effect = lower value): 0.968 (inactive)
- normalized growth (locus YHR094C, strain hxt1, stronger effect = lower value): 0.812 (active)
- normalized growth (locus YHR129C, strain ARP1, stronger effect = lower value): 0.516 (active)
- normalized growth (locus YHR142W, strain chs7, stronger effect = lower value): 0.727 (active)
- normalized growth (locus YHR200W, strain rpn10, stronger effect = lower value): 0.864 (active)
- normalized growth (locus YIL066C, strain RNR3, stronger effect = lower value): 0.665 (active)
- normalized growth (locus YIL073C, strain SPO22, stronger effect = lower value): 0.631 (active)
- normalized growth (locus YIL125W, strain kgd1, stronger effect = lower value): 0.916 (active)
- normalized growth (locus YIR030C, strain dcg1, stronger effect = lower value): 0.854 (active)
- normalized growth (locus YJL092W, strain hpr5, stronger effect = lower value): 0.94 (inactive)
- normalized growth (locus YJL095W, strain BCK1 (second series), stronger effect = lower value): 0.899 (active)
- normalized growth (locus YJL095W, strain BCK1, stronger effect = lower value): 0.262 (active) and 0.961 (inactive)
- normalized growth (locus YJL115W, strain asf1, stronger effect = lower value): 0.953 (inactive)
- normalized growth (locus YJL129C, strain trk1, stronger effect = lower value): 0.776 (active)
- normalized growth (locus YJL134W, strain LCB3, stronger effect = lower value): 0.949 (inactive)
- normalized growth (locus YJL154C, strain vps35, stronger effect = lower value): 0.969 (inactive)
- normalized growth (locus YJL164C, strain tpk1, stronger effect = lower value): 0.876 (active)
- normalized growth (locus YJL166W, strain qcr8, stronger effect = lower value): 0.654 (active)
- normalized growth (locus YJL168C, strain set2, stronger effect = lower value): 0.948 (inactive)
- normalized growth (locus YJL187C, strain SWE1 (second series), stronger effect = lower value): 0.773 (active)
- normalized growth (locus YJR043C, strain POL32, stronger effect = lower value): 0.731 (active)
